Measured values taken from PubChem BioAssay (NCI).
This is part of a sample that, as a whole, favours compounds with a hit. Of some 83,000 tested, about 20% had one in any assay.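 Testing used 96-well plates and a 48-hour single-concentration exposure. Example: -40 means 40% of the starting cells died.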 Active and inactive are the calls of the source. Rule for the calls: active = growth percent below 10; inactive = the rest.

Columns and labels:
Assay in all cases: NCI-60 one-dose screen, 48 h (100 = growth as untreated, 0 = no growth, -100 = all killed)
Conditions in all cases: 10 µM unless noted
HCT-15 colon = tested on: HCT-15 colon
HT29 colon = tested on: HT29 colon
SNB-19 CNS = tested on: SNB-19 CNS
U251 CNS = tested on: U251 CNS
PC-3 prostate = tested on: PC-3 prostate
SK-MEL-5 melanoma = tested on: SK-MEL-5 melanoma
UACC-62 melanoma = tested on: UACC-62 melanoma
SK-MEL-28 melanoma = tested on: SK-MEL-28 melanoma
SK-MEL-2 melanoma = tested on: SK-MEL-2 melanoma
EKVX NSCLC = tested on: EKVX NSCLC
SN12C renal = tested on: SN12C renal
UO-31 renal = tested on: UO-31 renal
TK-10 renal = tested on: TK-10 renal
ACHN renal = tested on: ACHN renal
CAKI-1 renal = tested on: CAKI-1 renal
CCRF-CEM leukemia = tested on: CCRF-CEM leukemia
MOLT-4 leukemia = tested on: MOLT-4 leukemia
SNB-75 CNS = tested on: SNB-75 CNS
LOX IMVI melanoma = tested on: LOX IMVI melanoma
A498 renal = tested on: A498 renal

Measured: growth

O=C(Nc1nc2ccc([N+](=O)[O-])cc2s1)Nc1ccccc1Cl
inactive: HCT-15 colon 29.5% | HT29 colon 53.6% | SNB-19 CNS 21.7% | U251 CNS 29.2% | PC-3 prostate 17.3% | SK-MEL-28 melanoma 49.5% | EKVX NSCLC 33.6% | SN12C renal 10.4% | UO-31 renal 31.8% | TK-10 renal 40.1% | ACHN renal 42.7% | CAKI-1 renal 21.8% | CCRF-CEM leukemia 28.9% | MOLT-4 leukemia 21.8%
active: SK-MEL-5 melanoma -22.5% | UACC-62 melanoma 6.62% | SK-MEL-2 melanoma 9.56%

COc1cc(-c2nn(C(C)(C)C)cc2-c2ccnc(NCCCNS(=O)(=O)c3ccccc3)n2)ccc1Cl
inactive: HCT-15 colon 60.1% | HT29 colon 70.3% | SNB-75 CNS 49.1% | U251 CNS 91.7% | PC-3 prostate 54.8% | SK-MEL-5 melanoma 72.7% | UACC-62 melanoma 78.4% | LOX IMVI melanoma 62.7% | SK-MEL-28 melanoma 93% | SK-MEL-2 melanoma 89.6% | EKVX NSCLC 36.5% | SN12C renal 52% | UO-31 renal 39.4% | TK-10 renal 66% | ACHN renal 77.2% | CAKI-1 renal 27% | A498 renal 31.2% | MOLT-4 leukemia 59.6%

O=C(CSc1nc2ccccc2c(=O)n1-c1ccccc1)Nc1cccc(C(=O)/C=C/c2ccccc2Cl)c1
inactive: HCT-15 colon 92.7% | HT29 colon 102% | SNB-75 CNS 85.6% | U251 CNS 97.7% | PC-3 prostate 99.4% | SK-MEL-5 melanoma 99.3% | UACC-62 melanoma 95.5% | LOX IMVI melanoma 103% | SK-MEL-28 melanoma 107% | SK-MEL-2 melanoma 105% | EKVX NSCLC 99.4% | SN12C renal 102% | UO-31 renal 90.7% | TK-10 renal 138% | ACHN renal 103% | CAKI-1 renal 95.9% | A498 renal 116% | CCRF-CEM leukemia 113% | MOLT-4 leukemia 106%

C=C(C=O)[C@@H]1CC[C@]2(CO)CC[C@]3(C)[C@H](CC[C@@H]4[C@@]5(C)CCCNC(C)(C)[C@@H]5CC[C@]43C)[C@@H]12
inactive: SNB-19 CNS 79.7% | U251 CNS 29.8% | PC-3 prostate 11.4% | SK-MEL-5 melanoma 78% | UACC-62 melanoma 83.2% | SK-MEL-28 melanoma 47.1% | SK-MEL-2 melanoma 99.5% | EKVX NSCLC 88.2% | SN12C renal 54.6% | UO-31 renal 78.3% | TK-10 renal 125% | ACHN renal 88.9% | CAKI-1 renal 67.5% | MOLT-4 leukemia 28%
active: HCT-15 colon -8.29% | HT29 colon -3.52% | CCRF-CEM leukemia 2.49%

COc1cc(C2N=C(NNc3ccccc3)NC(C)=C2C(C)=O)ccc1O (configuration not stated)
inactive: HCT-15 colon 81% | HT29 colon 115% | SNB-75 CNS 88.6% | U251 CNS 100% | PC-3 prostate 84.5% | SK-MEL-5 melanoma 104% | UACC-62 melanoma 43% | LOX IMVI melanoma 66.3% | SK-MEL-28 melanoma 101% | SK-MEL-2 melanoma 97.1% | EKVX NSCLC 79.3% | SN12C renal 95.5% | UO-31 renal 63.2% | TK-10 renal 149% | ACHN renal 63% | CAKI-1 renal 56.8% | A498 renal 105% | CCRF-CEM leukemia 101% | MOLT-4 leukemia 89.9%

COc1ccccc1NCc1cccn1Cc1ccc(F)cc1
inactive: HCT-15 colon 98.3% | HT29 colon 102% | SNB-75 CNS 104% | U251 CNS 98.8% | PC-3 prostate 97.3% | SK-MEL-5 melanoma 97.4% | UACC-62 melanoma 89.8% | LOX IMVI melanoma 97% | SK-MEL-28 melanoma 97.4% | SK-MEL-2 melanoma 106% | EKVX NSCLC 98% | SN12C renal 97.5% | UO-31 renal 75.6% | TK-10 renal 91.3% | ACHN renal 93.3% | CAKI-1 renal 94% | A498 renal 85.9% | CCRF-CEM leukemia 91.8% | MOLT-4 leukemia 94%

Cn1cc(-c2nc(N)nnc2-c2c[nH]c3ccccc23)c2cc(Br)ccc21
inactive: HCT-15 colon 24.5% | U251 CNS 23.1% | SK-MEL-5 melanoma 22.7% | UACC-62 melanoma 21% | LOX IMVI melanoma 24% | SK-MEL-2 melanoma 19.5% | EKVX NSCLC 45.6% | SN12C renal 27.9% | UO-31 renal 33.5% | TK-10 renal 88.6% | ACHN renal 38.9% | CAKI-1 renal 25.2%
active: HT29 colon 5.93% | SNB-75 CNS 7.38% | PC-3 prostate 6.53% | A498 renal -12.1% | CCRF-CEM leukemia 7.57% | MOLT-4 leukemia 8.98%

N#C/C(=C\c1ccc(-c2ccc(Cl)cc2Cl)o1)c1ccc(F)cc1
inactive: HCT-15 colon 94.5% | HT29 colon 96.4% | SNB-75 CNS 77.6% | U251 CNS 98.5% | PC-3 prostate 87.8% | SK-MEL-5 melanoma 95.7% | UACC-62 melanoma 71.2% | LOX IMVI melanoma 87.6% | SK-MEL-28 melanoma 102% | EKVX NSCLC 87.4% | SN12C renal 98.6% | UO-31 renal 81.5% | TK-10 renal 138% | ACHN renal 89.9% | CAKI-1 renal 68.8% | CCRF-CEM leukemia 93.7% | MOLT-4 leukemia 93.8%

CS(=O)(=O)Nc1cc(-c2ccc3ncc(C#N)c(N[C@H](CO)c4ccccc4)c3c2)cnc1Cl
inactive: HCT-15 colon 36.7% | HT29 colon 74.3% | SNB-75 CNS 36% | U251 CNS 36.1% | PC-3 prostate 32.7% | UACC-62 melanoma 13.7% | LOX IMVI melanoma 26.9% | SK-MEL-28 melanoma 35.2% | SK-MEL-2 melanoma 10.3% | EKVX NSCLC 66.9% | SN12C renal 31.1% | UO-31 renal 43.4% | TK-10 renal 34.8% | ACHN renal 81.4% | CAKI-1 renal 33.3% | MOLT-4 leukemia 14.7%
active: SK-MEL-5 melanoma -77.3% | A498 renal 7.35%

O=C(NCc1ncc[nH]1)c1ccc(-c2nc3ccc4[nH]ncc4c3c3c2CCCC3)cc1
inactive: HCT-15 colon 48% | HT29 colon 22.3% | SNB-75 CNS 30.1% | U251 CNS 13.2% | EKVX NSCLC 47.9% | SN12C renal 10.5% | UO-31 renal 51.6% | ACHN renal 42%
active: PC-3 prostate 2.66% | SK-MEL-5 melanoma 8.91% | UACC-62 melanoma 4.94% | LOX IMVI melanoma 3.29% | SK-MEL-2 melanoma -32.6% | TK-10 renal -2.79% | A498 renal -13.7% | MOLT-4 leukemia -23.5%

O=C(Nc1cccc(Cl)c1)Nc1nc2ccc([N+](=O)[O-])cc2o1
active: U251 CNS 6.13% | PC-3 prostate 5.64% | SK-MEL-5 melanoma -13% | UACC-62 melanoma 2.02% | SK-MEL-2 melanoma 3.62% | MOLT-4 leukemia 9.15%
inactive: HCT-15 colon 13.7% | HT29 colon 14.3% | SNB-19 CNS 19.7% | SK-MEL-28 melanoma 26% | EKVX NSCLC 16.7% | SN12C renal 16.8% | UO-31 renal 24% | ACHN renal 23% | CAKI-1 renal 15.8% | CCRF-CEM leukemia 10.5%

O=C(O)c1ccc(-n2cc(CNc3cccc(Cl)c3)c(-c3ccc(F)cc3)n2)cc1
inactive: HCT-15 colon 80.7% | HT29 colon 111% | SNB-75 CNS 120% | U251 CNS 101% | PC-3 prostate 94% | SK-MEL-5 melanoma 91.7% | UACC-62 melanoma 74.3% | LOX IMVI melanoma 74.2% | SK-MEL-28 melanoma 101% | SK-MEL-2 melanoma 96.1% | EKVX NSCLC 90.5% | SN12C renal 98.5% | UO-31 renal 94.4% | TK-10 renal 127% | ACHN renal 89.6% | CAKI-1 renal 89.9% | A498 renal 72.5% | CCRF-CEM leukemia 94% | MOLT-4 leukemia 80%

CN1c2ccccc2Sc2cc(C=C(C#N)C#N)ccc21
active: A498 renal -19%
inactive: HCT-15 colon 101% | HT29 colon 111% | SNB-75 CNS 79.8% | PC-3 prostate 105% | SK-MEL-5 melanoma 100% | UACC-62 melanoma 46.5% | LOX IMVI melanoma 87.3% | SK-MEL-28 melanoma 104% | SK-MEL-2 melanoma 101% | EKVX NSCLC 93.6% | SN12C renal 92.7% | UO-31 renal 95.6% | TK-10 renal 111% | CAKI-1 renal 91.8% | CCRF-CEM leukemia 102% | MOLT-4 leukemia 84.8%

O=C(Nc1ccc(Br)cc1)Nc1nc2ccc([N+](=O)[O-])cc2s1
inactive: SNB-19 CNS 19.1% | CCRF-CEM leukemia 10.9%
active: HCT-15 colon -11.3% | HT29 colon 7.76% | U251 CNS 0.478% | PC-3 prostate 0.887% | SK-MEL-5 melanoma -82.2% | UACC-62 melanoma -19.6% | SK-MEL-28 melanoma 6.25% | SK-MEL-2 melanoma -22.7% | EKVX NSCLC 9.52% | SN12C renal 4.21% | UO-31 renal 5.94% | TK-10 renal -2.48% | ACHN renal 3.61% | CAKI-1 renal -2.25% | MOLT-4 leukemia 3.2%

C=C(C)[C@@H]1CC[C@]2(COP(=O)(OCC)OCC)CC[C@]3(C)[C@H](CC[C@@H]4[C@@]5(C)CCCNC(C)(C)[C@@H]5CC[C@]43C)[C@@H]12
inactive: HCT-15 colon 16.6% | SNB-75 CNS 37% | U251 CNS 37.4% | PC-3 prostate 26.3% | SK-MEL-5 melanoma 37.4% | UACC-62 melanoma 80.3% | SK-MEL-2 melanoma 92.7% | EKVX NSCLC 40.4% | SN12C renal 46.6% | UO-31 renal 30.9% | TK-10 renal 58.9% | ACHN renal 59.2% | CAKI-1 renal 29.1% | A498 renal 55%
active: HT29 colon 5.58% | LOX IMVI melanoma -87.9% | SK-MEL-28 melanoma -38.2% | MOLT-4 leukemia -29.8%

CC1=N[C@@H]2CN(C(=O)OC(C)(C)C)C[C@@H]2n2c1cc1ccccc1c2=O
inactive: HCT-15 colon 104% | HT29 colon 106% | SNB-75 CNS 91.7% | U251 CNS 106% | PC-3 prostate 92% | SK-MEL-5 melanoma 99.1% | UACC-62 melanoma 97.9% | LOX IMVI melanoma 98.2% | SK-MEL-28 melanoma 115% | SK-MEL-2 melanoma 102% | EKVX NSCLC 103% | SN12C renal 97.1% | UO-31 renal 74.9% | ACHN renal 92.6% | CAKI-1 renal 80.2% | A498 renal 114% | CCRF-CEM leukemia 105% | MOLT-4 leukemia 106%

Fc1ccc(-c2cc3nc(C(Cl)Cl)nc(-c4ccco4)n3n2)cc1
active: HT29 colon -13.4% | SNB-19 CNS 0.644% | U251 CNS -9.36% | PC-3 prostate -19.2% | SK-MEL-28 melanoma -24.5% | EKVX NSCLC -8.73% | UO-31 renal -14.5% | TK-10 renal -11.7% | ACHN renal -35.3% | CAKI-1 renal -23.7% | A498 renal -38.6%
inactive: SNB-75 CNS 55.7% | SK-MEL-5 melanoma 95.9% | UACC-62 melanoma 17.2% | LOX IMVI melanoma 93.5% | SK-MEL-2 melanoma 55.1% | SN12C renal 59.1% | CCRF-CEM leukemia 85.2% | MOLT-4 leukemia 59.7%
